Measured values reported in publication PMC8222333, “AsCas12a ultra nuclease facilitates the rapid generation of therapeutic cell medicines”.

B1: TCGA (dsDNA)
DNA 1: GCTATCTAGTGCTCAGTACGCACTGTCGAAGGAAACTTCTGGCAGGACCAGGTCATGAGATCGGAAGAGCACACGTCTGAACTCCAGTCA
DNA 2: TGACTGGAGTTCAGACGTGTGCTCTTCCGATCTCATGACCTGGTCCTGCCAGAAGTTTCCTTCGACAGTGCGTACTGAGCACTAGATAGC
RNA: AAUUUCUACUCUUGUAGAUAGGAAACUUCUGGCAGGACC
B2: TGAA (dsDNA)
DNA 1: GCTATCTAGTGCTCAGTACGCACTGTGAAAGGAAACTTCTGGCAGGACCAGGTCATGAGATCGGAAGAGCACACGTCTGAACTCCAGTCA
DNA 2: TGACTGGAGTTCAGACGTGTGCTCTTCCGATCTCATGACCTGGTCCTGCCAGAAGTTTCCTTTCACAGTGCGTACTGAGCACTAGATAGC
RNA: AAUUUCUACUCUUGUAGAUAGGAAACUUCUGGCAGGACC
B3: AAAT (dsDNA)
DNA 1: GCTATCTAGTGCTCAGTACGCACTGAAATAGGAAACTTCTGGCAGGACCAGGTCATGAGATCGGAAGAGCACACGTCTGAACTCCAGTCA
DNA 2: TGACTGGAGTTCAGACGTGTGCTCTTCCGATCTCATGACCTGGTCCTGCCAGAAGTTTCCTATTTCAGTGCGTACTGAGCACTAGATAGC
RNA: AAUUUCUACUCUUGUAGAUAGGAAACUUCUGGCAGGACC
B4: TTGT (dsDNA)
DNA 1: GCTATCTAGTGCTCAGTACGCACTGTTGTAGGAAACTTCTGGCAGGACCAGGTCATGAGATCGGAAGAGCACACGTCTGAACTCCAGTCA
DNA 2: TGACTGGAGTTCAGACGTGTGCTCTTCCGATCTCATGACCTGGTCCTGCCAGAAGTTTCCTACAACAGTGCGTACTGAGCACTAGATAGC
RNA: AAUUUCUACUCUUGUAGAUAGGAAACUUCUGGCAGGACC
B5: TCGC (dsDNA)
DNA 1: GCTATCTAGTGCTCAGTACGCACTGTCGCAGGAAACTTCTGGCAGGACCAGGTCATGAGATCGGAAGAGCACACGTCTGAACTCCAGTCA
DNA 2: TGACTGGAGTTCAGACGTGTGCTCTTCCGATCTCATGACCTGGTCCTGCCAGAAGTTTCCTGCGACAGTGCGTACTGAGCACTAGATAGC
RNA: AAUUUCUACUCUUGUAGAUAGGAAACUUCUGGCAGGACC
B6: TTCG (dsDNA)
DNA 1: GCTATCTAGTGCTCAGTACGCACTGTTCGAGGAAACTTCTGGCAGGACCAGGTCATGAGATCGGAAGAGCACACGTCTGAACTCCAGTCA
DNA 2: TGACTGGAGTTCAGACGTGTGCTCTTCCGATCTCATGACCTGGTCCTGCCAGAAGTTTCCTCGAACAGTGCGTACTGAGCACTAGATAGC
RNA: AAUUUCUACUCUUGUAGAUAGGAAACUUCUGGCAGGACC
B7: TGGA (dsDNA)
DNA 1: GCTATCTAGTGCTCAGTACGCACTGTGGAAGGAAACTTCTGGCAGGACCAGGTCATGAGATCGGAAGAGCACACGTCTGAACTCCAGTCA
DNA 2: TGACTGGAGTTCAGACGTGTGCTCTTCCGATCTCATGACCTGGTCCTGCCAGAAGTTTCCTTCCACAGTGCGTACTGAGCACTAGATAGC
RNA: AAUUUCUACUCUUGUAGAUAGGAAACUUCUGGCAGGACC
B8: TTGG (dsDNA)
DNA 1: GCTATCTAGTGCTCAGTACGCACTGTTGGAGGAAACTTCTGGCAGGACCAGGTCATGAGATCGGAAGAGCACACGTCTGAACTCCAGTCA
DNA 2: TGACTGGAGTTCAGACGTGTGCTCTTCCGATCTCATGACCTGGTCCTGCCAGAAGTTTCCTCCAACAGTGCGTACTGAGCACTAGATAGC
RNA: AAUUUCUACUCUUGUAGAUAGGAAACUUCUGGCAGGACC
B9: TCTT (dsDNA)
DNA 1: GCTATCTAGTGCTCAGTACGCACTGTCTTAGGAAACTTCTGGCAGGACCAGGTCATGAGATCGGAAGAGCACACGTCTGAACTCCAGTCA
DNA 2: TGACTGGAGTTCAGACGTGTGCTCTTCCGATCTCATGACCTGGTCCTGCCAGAAGTTTCCTAAGACAGTGCGTACTGAGCACTAGATAGC
RNA: AAUUUCUACUCUUGUAGAUAGGAAACUUCUGGCAGGACC
B10: TCGT (dsDNA)
DNA 1: GCTATCTAGTGCTCAGTACGCACTGTCGTAGGAAACTTCTGGCAGGACCAGGTCATGAGATCGGAAGAGCACACGTCTGAACTCCAGTCA
DNA 2: TGACTGGAGTTCAGACGTGTGCTCTTCCGATCTCATGACCTGGTCCTGCCAGAAGTTTCCTACGACAGTGCGTACTGAGCACTAGATAGC
RNA: AAUUUCUACUCUUGUAGAUAGGAAACUUCUGGCAGGACC
B11: TGTG (dsDNA)
DNA 1: GCTATCTAGTGCTCAGTACGCACTGTGTGAGGAAACTTCTGGCAGGACCAGGTCATGAGATCGGAAGAGCACACGTCTGAACTCCAGTCA
DNA 2: TGACTGGAGTTCAGACGTGTGCTCTTCCGATCTCATGACCTGGTCCTGCCAGAAGTTTCCTCACACAGTGCGTACTGAGCACTAGATAGC
RNA: AAUUUCUACUCUUGUAGAUAGGAAACUUCUGGCAGGACC
B12: TGTT (dsDNA)
DNA 1: GCTATCTAGTGCTCAGTACGCACTGTGTTAGGAAACTTCTGGCAGGACCAGGTCATGAGATCGGAAGAGCACACGTCTGAACTCCAGTCA
DNA 2: TGACTGGAGTTCAGACGTGTGCTCTTCCGATCTCATGACCTGGTCCTGCCAGAAGTTTCCTAACACAGTGCGTACTGAGCACTAGATAGC
RNA: AAUUUCUACUCUUGUAGAUAGGAAACUUCUGGCAGGACC
B13: TGGT (dsDNA)
DNA 1: GCTATCTAGTGCTCAGTACGCACTGTGGTAGGAAACTTCTGGCAGGACCAGGTCATGAGATCGGAAGAGCACACGTCTGAACTCCAGTCA
DNA 2: TGACTGGAGTTCAGACGTGTGCTCTTCCGATCTCATGACCTGGTCCTGCCAGAAGTTTCCTACCACAGTGCGTACTGAGCACTAGATAGC
RNA: AAUUUCUACUCUUGUAGAUAGGAAACUUCUGGCAGGACC
B14: TTAG (dsDNA)
DNA 1: GCTATCTAGTGCTCAGTACGCACTGTTAGAGGAAACTTCTGGCAGGACCAGGTCATGAGATCGGAAGAGCACACGTCTGAACTCCAGTCA
DNA 2: TGACTGGAGTTCAGACGTGTGCTCTTCCGATCTCATGACCTGGTCCTGCCAGAAGTTTCCTCTAACAGTGCGTACTGAGCACTAGATAGC
RNA: AAUUUCUACUCUUGUAGAUAGGAAACUUCUGGCAGGACC
B15: TTAT (dsDNA)
DNA 1: GCTATCTAGTGCTCAGTACGCACTGTTATAGGAAACTTCTGGCAGGACCAGGTCATGAGATCGGAAGAGCACACGTCTGAACTCCAGTCA
DNA 2: TGACTGGAGTTCAGACGTGTGCTCTTCCGATCTCATGACCTGGTCCTGCCAGAAGTTTCCTATAACAGTGCGTACTGAGCACTAGATAGC
RNA: AAUUUCUACUCUUGUAGAUAGGAAACUUCUGGCAGGACC

target: dAsCas12a Ultra (Acidaminococcus sp., UniProt U2UMQ6 1-1307, M537R;F870L;D908A;E993A;D1235A); assay: Spec-seq (native PAGE EMSA with sequencing of bound and unbound); 25 mM Tris-HCl pH 7.4, 150 mM KCl, 5 mM MgCl2, 10% glycerol, 1 mM DTT, 40 ng/uL salmon sperm DNA; 400 nM Cas12a, 480 nM crRNA, 50 nM library, 37 C 1 h; native PAGE at room temperature; high values mean tight binding; settings: protein: recombinant

Row | Binder | binding signal
1 | B1 | -8.77 lnKA
2 | B2 | -8.9 lnKA
3 | B4 | -7.79 lnKA
4 | B5 | -7.42 lnKA
5 | B6 | -6.85 lnKA
6 | B7 | -8 lnKA
7 | B8 | -7.84 lnKA
8 | B9 | -6.94 lnKA
9 | B10 | -8.83 lnKA
10 | B11 | -7.7 lnKA
11 | B12 | -7.9 lnKA
12 | B13 | -8.76 lnKA
13 | B14 | -8.15 lnKA
14 | B15 | -8.23 lnKA

target: dAsCas12a E174R (Acidaminococcus sp., UniProt U2UMQ6 1-1307, E174R;D908A;E993A;D1235A); assay: as above; settings: protein: recombinant;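 further: relative affinity from the bound to unbound sequence frequency ratio in Spec-seq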

Row | Binder | binding signal
15 | B1 | -8.54 lnKA
16 | B3 | -8.92 lnKA
17 | B4 | -7.77 lnKA
18 | B5 | -7.83 lnKA
19 | B6 | -7.11 lnKA
20 | B8 | -8.2 lnKA
21 | B9 | -6.26 lnKA
22 | B10 | -8.58 lnKA
23 | B11 | -8.19 lnKA
24 | B12 | -8.41 lnKA
25 | B14 | -8.42 lnKA
26 | B15 | -8.07 lnKA

target: dAsCas12a S542R (Acidaminococcus sp., UniProt U2UMQ6 1-1307, S542R;D908A;E993A;D1235A); assay: as above; settings: protein: recombinant;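 further: relative affinity from the bound to unbound sequence frequency ratio in Spec-seq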

Row | Binder | binding signal
27 | B1 | -7.61 lnKA
28 | B2 | -8.33 lnKA
29 | B3 | -8.45 lnKA
30 | B4 | -7.47 lnKA
31 | B5 | -7.58 lnKA
32 | B6 | -3.01 lnKA
33 | B7 | -7.85 lnKA
34 | B8 | -7.64 lnKA
35 | B9 | -7.22 lnKA
36 | B10 | -8.35 lnKA
37 | B11 | -7.46 lnKA
38 | B12 | -7.82 lnKA
39 | B13 | -8.26 lnKA
40 | B14 | -7.46 lnKA
41 | B15 | -7.55 lnKA

target: d-enCas12a (Acidaminococcus sp., UniProt U2UMQ6 1-1307, E174R;S542R;K548R;D908A;E993A;D1235A); assay: as above; settings: protein: recombinant

Row | Binder | binding signal
42 | B1 | -5.86 lnKA
43 | B2 | -5.68 lnKA
44 | B3 | -5.69 lnKA
45 | B4 | -4.47 lnKA
46 | B5 | -5.36 lnKA
47 | B6 | -1.14 lnKA
48 | B7 | -5.44 lnKA
49 | B8 | -5.22 lnKA
50 | B9 | -5.44 lnKA
51 | B10 | -5.85 lnKA
52 | B11 | -2.08 lnKA
53 | B12 | -3.23 lnKA
54 | B13 | -5.72 lnKA
55 | B14 | -4.03 lnKA
56 | B15 | -4.53 lnKA

target: d-enCas12a-Ultra (Acidaminococcus sp., UniProt U2UMQ6 1-1307, E174R;S542R;K548R;M537R;F870L;D908A;E993A;D1235A); assay: as above; settings: protein: recombinant;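 further: relative affinity from the bound to unbound sequence frequency ratio in Spec-seq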

Row | Binder | binding signal
57 | B1 | -3.33 lnKA
58 | B2 | -3.27 lnKA
59 | B3 | -3.07 lnKA
60 | B4 | -1.69 lnKA
61 | B5 | -2.95 lnKA
62 | B6 | -0.323 lnKA
63 | B7 | -3.27 lnKA
64 | B8 | -2.4 lnKA
65 | B9 | -2.4 lnKA
66 | B10 | -3.4 lnKA
67 | B11 | -0.568 lnKA
68 | B12 | -0.889 lnKA
69 | B13 | -3.36 lnKA
70 | B14 | -1.65 lnKA
71 | B15 | -2.12 lnKA

target: dAsCas12a K548R (Acidaminococcus sp., UniProt U2UMQ6 1-1307, K548R;D908A;E993A;D1235A); assay: as above; settings: protein: recombinant

Row | Binder | binding signal
72 | B6 | -8.63 lnKA
73 | B11 | -8.2 lnKA
